Compound activity (PubChem)
A selection: hits, their analogues and other compounds. The true share with any hit is near 21%.
SARS PLpro yeast = SARS-CoV PLP inhibition in yeast. 330,000 tested, 0.19% active. Potency, µM (series often up to 32.9 µM), usual class: activators. S. cerevisiae expressing SARS-CoV PLpro, growth rescue. AID 485353; calls by dose curve; also: nearly all actives have a fitted effect of over 55% in size
Shiga inhibitor = inhibitors of Shiga toxin in Vero cells; inhibition, % at 38.7 µM; 290,000 tested, 9.2% active; AID 2315; Vero cells, Shiga toxin protein synthesis inhibition reporter; in the data active = inhibition mostly above about 28%, no sharp cut-off; inactive = mostly below about 43%
NS1 inh = inhibitors of influenza NS1 protein function | Potency, µM (highest dose often 46.1 µM) | 270,000 tested, 0.4% active | AID 2326; calls by dose curve; also: actives are rising curves; nearly all actives have a fitted effect of over 50% in size
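Growth recovery, yeast-based: influenza A NS1 expressed in S. cerevisiae causes slow growth, and suppressors are detected by OD600. The parent strain without NS1 is used as positive control.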
Pf growth 96h = inhibits malaria parasite growth, 96 h; AID 504834; 320,000 tested, 6.9% active; Potency, µM (doses to about 28.7 µM), hits mostly inhibitors; P. falciparum luciferase reporter growth, 96 h
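Delayed-death screen, second-generation endpoint: infected erythrocytes, 2% hematocrit, 0.05% parasitemia final; 96 hours at 37 C, 5% CO2; luciferase detection reagent; luminescence decrease equals reduced growth.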
Pf growth 48h = P. falciparum growth inhibition at 48 hours (one generation); AID 504832; P. falciparum luciferase growth in erythrocytes, 48 h; Potency, µM (doses to about 28.7 µM), hits mostly inhibitors; 310,000 tested, 5.9% active
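Read-out is firefly luciferase luminescence from an integrated reporter in P. falciparum, so falling signal marks reduced parasite growth. Infected erythrocytes were at 2% hematocrit and 0.1% parasitemia (final) in Albumax-supplemented RPMI 1640.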
CHX counter = counter-screen for Shiga toxin inhibitors: cycloheximide protein synthesis inhibition. max response, %. cell reporter, cycloheximide protein synthesis inhibition counterscreen. AID 2314. 300,000 tested, 12% active; in the data active = max response mostly above about 13%, no sharp cut-off; inactive = mostly below about 14%; also: read at 38.3 µM for the half of the compounds with a filed dose
Large screens that a line does not name were inactive. Unless noted, calls follow the shape of the dose curve; as a rule, active = well fitted inhibition curve with a large enough effect; inconclusive = small, poorly fitted or top-dose-only effect, or another doubt; inactive = no such curve, though single readings can be large or run the other way.

CCOC(=O)C1(Cc2cccc(Cl)c2)CCCN(C(=O)c2ccc(C)nc2)C1 (centres undefined)	Pf growth 96h 15µM
COc1ccccc1CNc1ncnc2sccc12	none
Cc1cccc(CNc2ncnc3[nH]ncc23)c1	none (no result: SARS PLpro yeast, Shiga inhibitor, Pf growth 96h, Pf growth 48h, CHX counter)
O=C(CSc1nc2cc(Cl)ccc2o1)c1cccs1	CHX counter 23.2 (no result: Pf growth 48h)
N/C(Cc1cccc2ccccc12)=N\OC(=O)c1cccs1	Pf growth 48h 13µM
c1cnc(-c2noc(CN3CCN(C4C5CC6CC(C5)CC4C6)CC3)n2)cn1 (centres undefined)	none
Cc1ccc(-n2nc(C)c3c2OC(N)=C(C#N)C3c2ccncc2)cc1 (centres undefined)	Pf growth 96h 0.52µM
CN(C(=O)c1ccco1)c1nnc(C23CC4CC(CC(C4)C2)C3)s1	Shiga inhibitor 83.2, Pf growth 48h inconclusive, CHX counter 56.8
Cn1c(=O)n(CCc2ccccc2)c(=O)c2c1nc1n2CCCN1Cc1ccccc1	Pf growth 48h inconclusive
COc1ccc(-c2cc(C(=O)N3CCN(C(=O)c4ccccc4F)CC3)[nH]n2)cc1	Pf growth 96h inconclusive, Pf growth 48h inconclusive (no result: SARS PLpro yeast)
CCN(Cc1ccccc1)C(=O)c1cc2c(OC)c(OC)c(OC)cc2[nH]1	Pf growth 96h 8.3µM (no result: Pf growth 48h)
CCC(C)(C)c1ccc(OCCCC[n+]2cccc(C)c2)c(C(C)(C)CC)c1	Pf growth 96h inconclusive, Pf growth 48h 2.3µM (no result: NS1 inh)
COc1ccc(-c2ccc(-c3noc(C)n3)c(OC)n2)cc1	Pf growth 96h inconclusive, CHX counter 23
CCC/C(C(=O)NCCO)=C1/c2ccccc2C(=O)N1c1ccccc1	none (no result: Shiga inhibitor, NS1 inh, Pf growth 96h, Pf growth 48h, CHX counter)
COc1cccc(NC(=O)CN(C)C(=O)c2cccnc2Nc2cccc(C(F)(F)F)c2)c1	Pf growth 96h inconclusive, Pf growth 48h 9.28µM (no result: Shiga inhibitor, NS1 inh, CHX counter)
Clc1ccc(COn2c(-c3ccccc3)nc3ccccc32)cc1	Pf growth 96h inconclusive, Pf growth 48h inconclusive
Clc1ccccc1Cc1noc(CN2CCN(Cc3ccccn3)CC2)n1	Pf growth 96h inconclusive
Cc1ccc(/C=N/N2C(=O)C3C(C2=O)C2C=CC3C23CC3)o1 (centres undefined)	CHX counter 18
Cc1cc(N2CCOCC2)nc2ccc(NC(=S)NC(C)C)cc12	none
COc1ccc(-n2ncc3c2CC(C)(C)CC3NC(=O)CCCN2CCCC2=O)cc1 (centres undefined)	none
COc1ccc(Nc2nc(N)nc(CSc3nccc(C)n3)n2)cc1	Shiga inhibitor 76.1, Pf growth 96h 5.22µM, CHX counter 15.9
CSCCn1c(C(C)(C)C)cc(C(=O)O)c1C	Pf growth 96h 8.28µM
CSCC(=O)N1CCc2ccc(NC(=O)c3ccccc3Cl)cc2C1	Pf growth 96h inconclusive, CHX counter 28 (no result: Shiga inhibitor)
CCn1c(SCC(=O)NNC(=O)c2ccc(C)cc2)nnc1C1CC1	Pf growth 96h inconclusive
S=C(NCCCc1ccccc1)Nc1ccccc1	Pf growth 48h inconclusive, CHX counter 20.0
COc1ccc(C(=O)CN2C(=O)NC3(CCCc4ccccc43)C2=O)cc1OC (centres undefined)	Pf growth 96h 1.3µM, Pf growth 48h 8.3µM
S=C1NCCNC(=S)NCCOCCOCCOCCN1	Pf growth 96h inconclusive (no result: NS1 inh)
Cc1cccc(C(=O)Nc2ccc3c(c2)CC2(C(=O)N(C)C(=O)N(C)C2=O)C2CCCN32)c1 (centres undefined)	Pf growth 96h 8.3µM, Pf growth 48h inconclusive
N#Cc1ccccc1NC(=O)c1ccccc1OCC(=O)Nc1ccc2c(c1)oc1ccccc12	none (no result: SARS PLpro yeast, Shiga inhibitor, Pf growth 96h, Pf growth 48h, CHX counter)
N/N=C1/CC(=O)NC(=O)N1	none (no result: SARS PLpro yeast, Shiga inhibitor, Pf growth 96h, Pf growth 48h, CHX counter)
Cc1nc(-c2ccccc2)nc2sc(C(=O)c3ccc(F)cc3)c(N)c12	none
O=C(c1cc(-c2cccc(Cl)c2)on1)N1CCN(c2ccc(F)cc2)CC1	Pf growth 96h inconclusive
O=C(Nc1ccc2c(c1)oc1ccccc12)c1cccnc1	Pf growth 96h 2.08µM, Pf growth 48h inconclusive, CHX counter 38.5
Cc1ccc(CCNC(=O)CN2C(=O)COc3ccc(S(=O)(=O)N4CCOCC4)cc32)cc1	none
CCOC(=O)C1=C(C)NC(=O)NC1c1ccc([N+](=O)[O-])o1 (centres undefined)	none
CC(NC(=O)CCc1nnc(-c2ccccc2)o1)c1ccccc1 (centres undefined)	Shiga inhibitor 124, Pf growth 96h inconclusive, CHX counter 35
COc1cccc(-c2cc(C(=O)Nc3cccnc3Cl)no2)c1	none
CCOc1ccccc1OCCCC(=O)Nc1cccc(S(=O)(=O)N2CCOCC2)c1	Pf growth 96h inconclusive, Pf growth 48h 13µM (no result: Shiga inhibitor, NS1 inh, CHX counter)
CCOC(=O)c1[nH]c2ccccc2c1NC(=O)c1ccc2c(c1)OCO2	none (no result: Pf growth 48h)
CNC(=O)COc1ccc(C=O)cc1OC	none
Cc1ccc(CNC(=O)CN(Cc2cccs2)C(=O)C2(C)CC(=O)N=C3C=CC=CN32)cc1 (centres undefined)	Pf growth 96h 1.65µM
CCN(CC)C(=O)CC(c1cc(OC)c(OC)c(OC)c1)c1c(OC)cc(OC)c2ccc(=O)oc12 (centres undefined)	Pf growth 96h 12µM, Pf growth 48h 12µM
Clc1ccccc1CNc1ncnc2nc[nH]c12	SARS PLpro yeast inconclusive, Pf growth 96h inconclusive, Pf growth 48h inconclusive
Cc1ccc(S(=O)(=O)C(C#N)c2nc3ccccc3nc2N2CC(C)OC(C)C2)cc1C (centres undefined)	Pf growth 96h inconclusive, Pf growth 48h 13µM
CCN(CC)CCCNC(=O)CN1N=C(c2ccc(OC)cc2)CCC1=O	none
Cc1ccc(-n2ncc3c(=O)n(CC(=O)N(C(C)C)C(C)C)cnc32)cc1	Pf growth 96h 13.1µM
O=C(CSc1nc2cccnc2n1Cc1ccccc1)NC1CCCCC1	Pf growth 96h inconclusive, Pf growth 48h 10µM
O=C(Nc1cccc(F)c1)c1ccc(Br)o1	Shiga inhibitor 77, CHX counter 60
Cc1ccccc1C(=O)Nc1cccc(N)c1	Shiga inhibitor 31, CHX counter 18 (no result: Pf growth 96h)
O=C(CNC(=O)c1ccccc1F)Nc1ccc2c(c1)CCC2	none (no result: Shiga inhibitor, NS1 inh, CHX counter)
Clc1ccc(-c2nnc(COc3ncnc4sccc34)o2)cc1	Shiga inhibitor 34, CHX counter 34
N#C/C(=N\Nc1ccc(S(=O)(=O)N2CCCCCC2)cc1)C(N)=S	Pf growth 96h inconclusive
Cc1cc(C)c2cc(C#N)c(N3CCCN(C(=S)NCCCN(C)C)CC3)nc2c1	Pf growth 96h 10µM
CCOC(=O)CSc1nnc(CNC(=O)c2ccc([N+](=O)[O-])cc2)n1C	none (no result: NS1 inh)
Cc1cc(C)nc(Nc2nc(-c3ccccc3)cs2)n1	Shiga inhibitor 73, CHX counter 53
O=C(Nc1nc(-c2cc3ccccc3oc2=O)cs1)c1ccco1	none
CCc1ccc(NC(=O)CSc2nc3ncc(Br)cc3[nH]2)cc1	none
CCCCOc1ccc(-c2ncc(Cl)cn2)cc1	Shiga inhibitor 35, Pf growth 96h inconclusive, CHX counter 17
O=C(c1ccc(S(=O)(=O)N2CCCC2)cc1)N1CCN(c2cccc(Cl)c2)CC1	Pf growth 96h inconclusive, Pf growth 48h inconclusive
O=[N+]([O-])c1ccc(N/N=C/c2cccc(O)c2O)cc1	Pf growth 96h inconclusive, CHX counter 27 (no result: Shiga inhibitor)
CC(C)(CC(=O)O)CC(=O)N1CCN(c2cc(C(F)(F)F)nc3ccccc23)CC1	none
Cc1ccc2c(CN3CCC(C)CC3)cc(=O)oc2c1	Shiga inhibitor 151.5, CHX counter 53.2 (no result: Pf growth 96h)
CCCCSCc1[nH]c(=O)[nH]c1C(=O)CCCCC(=O)OCC	none
COc1ccc2c(c1OC)C(=O)N1c3ccccc3C(=O)N(c3ccc(F)cc3)C21 (centres undefined)	Pf growth 96h inconclusive, Pf growth 48h inconclusive
